# Laboratory results taken from the supplement of paper PMC8728848.
# About 410 targets per protein were measured; listed, in parts, are those with the strongest signals and a random draw of the rest.
# Tests used:
# Test in all cases: glycan array binding signal (z-score within array); higher = stronger binding
# Conditions in all cases: glycan notation: IUPAC condensed, linker removed
# Fuc(a1-2)Gal = target: Fuc(a1-2)Gal
# In short: (§1)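 The binding signal is a Z-score computed within each array and averaged over linkers. Arrays of the same protein sequence at different concentrations or buffers were also averaged together. Data originate from 3228 arrays in the Consortium for Functional Glycomics database, kept only where the protein sequence was available.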
# [1] = target: Fuc(a1-2)Gal(b1-3)GlcNAc(b1-2)Man(a1-3)[Fuc(a1-2)Gal(b1-3)GlcNAc(b1-2)Man(a1-6)]Man(b1-4)GlcNAc(b1-4)GlcNAc
# In short: as §1
# [2] = target: Fuc(a1-2)Gal(b1-3)GlcNAc(b1-3)[Gal(b1-4)GlcNAc(b1-6)]Gal(b1-4)Glc
# In short: as §1
# [3] = target: Fuc(a1-2)Gal(b1-3)[Fuc(a1-4)]GlcNAc(b1-3)[Gal(b1-4)GlcNAc(b1-6)]Gal(b1-4)Glc
# In short: as §1
# [4] = target: Fuc(a1-2)Gal(b1-4)GlcNAc(b1-2)Man(a1-3)[Fuc(a1-2)Gal(b1-4)GlcNAc(b1-2)Man(a1-6)]Man(b1-4)GlcNAc(b1-4)[Fuc(a1-6)]GlcNAc
# In short: as §1
# [5] = target: Fuc(a1-2)Gal(b1-4)GlcNAc(b1-2)[Fuc(a1-2)Gal(b1-4)GlcNAc(b1-4)]Man(a1-3)[Fuc(a1-2)Gal(b1-4)GlcNAc(b1-2)Man(a1-6)]Man(b1-4)GlcNAc(b1-4)GlcNAc
# In short: as §1
# [6] = target: Fuc(a1-2)Gal(b1-4)[Fuc(a1-3)]GlcNAc(b1-2)[Fuc(a1-2)Gal(b1-4)[Fuc(a1-3)]GlcNAc(b1-4)]Man(a1-3)[Fuc(a1-2)Gal(b1-4)[Fuc(a1-3)]GlcNAc(b1-2)Man(a1-6)]Man(b1-4)GlcNAc(b1-4)GlcNAc
# In short: as §1
# Fuc(a1-2)Gal6S(b1-4)Glc = target: Fuc(a1-2)Gal6S(b1-4)Glc
# In short: as §1
# [7] = target: Fuc(a1-2)Gal6S(b1-4)Glc6S
# In short: as §1
# [8] = target: Gal(a1-3)Gal(b1-3)[Fuc(a1-4)]GlcNAc(b1-2)Man(a1-3)[Gal(a1-3)Gal(b1-3)[Fuc(a1-4)]GlcNAc(b1-2)Man(a1-6)]Man(b1-4)GlcNAc(b1-4)GlcNAc
# In short: as §1
# [9] = target: Gal(a1-3)Gal(b1-4)GlcNAc(b1-6)GalNAc
# In short: as §1
# Gal(a1-4)Gal(b1-4)GlcNAc = target: Gal(a1-4)Gal(b1-4)GlcNAc
# In short: as §1
# Gal(a1-6)Glc = target: Gal(a1-6)Glc
# In short: as §1
# [10] = target: Gal(b1-3)GalNAc(b1-3)Gal(a1-4)Gal(b1-4)Glc
# In short: as §1
# [11] = target: Gal(b1-3)GlcNAc(b1-3)Gal(b1-3)GlcNAc
# In short: as §1
# [12] = target: Gal(b1-3)GlcNAc(b1-3)Gal(b1-4)[Fuc(a1-3)]GlcNAc
# In short: as §1
# [13] = target: Gal(b1-3)GlcNAc(b1-3)Gal(b1-4)[Fuc(a1-3)]GlcNAc(b1-6)[Gal(b1-3)GlcNAc(b1-3)]Gal(b1-4)Glc
# In short: as §1
# Gal(b1-4)Gal = target: Gal(b1-4)Gal
# In short: as §1
# [14] = target: Gal(b1-4)GlcNAc(b1-2)[Gal(b1-4)GlcNAc(b1-4)]Man(a1-3)[Gal(b1-4)GlcNAc(b1-2)Man(a1-6)]Man(b1-4)GlcNAc(b1-4)GlcNAc
# In short: as §1
# [15] = target: Gal(b1-4)GlcNAc(b1-3)Gal(b1-3)GlcNAc
# In short: as §1
# [16] = target: Gal(b1-4)GlcNAc(b1-3)Gal(b1-4)GlcNAc(b1-3)Gal(b1-4)GlcNAc(b1-2)[Gal(b1-4)GlcNAc(b1-3)Gal(b1-4)GlcNAc(b1-3)Gal(b1-4)GlcNAc(b1-6)]Man(a1-6)[Gal(b1-4)GlcNAc(b1-3)Gal(b1-4)GlcNAc(b1-3)Gal(b1-4)GlcNAc(b1-2)Man(a1-3)]Man(b1-4)GlcNAc(b1-4)[Fuc(a1-6)]GlcNAc
# In short: as §1
# [17] = target: Gal(b1-4)GlcNAc(b1-3)Gal(b1-4)GlcNAc(b1-3)Gal(b1-4)GlcNAc(b1-3)Gal(b1-4)GlcNAc(b1-3)Gal(b1-4)GlcNAc(b1-2)[Gal(b1-4)GlcNAc(b1-3)Gal(b1-4)GlcNAc(b1-3)Gal(b1-4)GlcNAc(b1-3)Gal(b1-4)GlcNAc(b1-3)Gal(b1-4)GlcNAc(b1-6)]Man(a1-6)[Gal(b1-4)GlcNAc(b1-3)Gal(b1-4)GlcNAc(b1-3)Gal(b1-4)GlcNAc(b1-3)Gal(b1-4)GlcNAc(b1-3)Gal(b1-4)GlcNAc(b1-2)Man(a1-3)]Man(b1-4)GlcNAc(b1-4)[Fuc(a1-6)]GlcNAc
# In short: as §1
# [18] = target: Gal(b1-4)GlcNAc(b1-3)Gal(b1-4)GlcNAc(b1-6)[Gal(b1-3)]GalNAc
# In short: as §1
# [19] = target: Gal(b1-4)GlcNAc(b1-3)Gal(b1-4)[Fuc(a1-3)]GlcNAc(b1-3)Gal(b1-4)[Fuc(a1-3)]GlcNAc
# In short: as §1
# [20] = target: Gal3S(b1-4)[Fuc(a1-3)]GlcNAc6S
# In short: as §1
# Gal3S4S(b1-4)GlcNAc = target: Gal3S4S(b1-4)GlcNAc
# In short: as §1
# Gal4S(b1-4)GlcNAc = target: Gal4S(b1-4)GlcNAc
# In short: as §1
# [21] = target: GalNAc(b1-3)Gal(a1-4)Gal(b1-4)GlcNAc
# In short: as §1
# [22] = target: GalNAc3S(b1-4)[Fuc(a1-3)]GlcNAc
# In short: as §1
# GalNAc4S6S(b1-4)GlcNAc = target: GalNAc4S6S(b1-4)GlcNAc
# In short: as §1
binder,measurement,setting,value
GS7807E-bfa-538-23-538 (Bacteroides fragilis) (protein) TDSFESFNTNEAGFDNDSKKQDFNYYGIPLGIIQQGIYFNYDWGSGKNWPFQTMQNLGADLFSGYVHDFNPFNEGKNNSTYYMMDGWNGSTWDNTYGYIMPEVQKSETINEKDNIGFFGITKILKVELMHRLSDLYGPIVYTQFGSKTGSTPDTQQEAYKAFFNDLDTGIAKIREYQKANPDIESFAKFDILMPQGKRTFSEWIRFANSLRLRLAVRIAMADSKLAVAEAQKALTDEEGLLEGNDEVVAVSTSSGYTNPFGEINKAWGEVFMNANMESLLVGYEDPRMEKYFDKATGSDATSLIDYKGTYKGIRQGTGFSHKNYNGHSKSTITQQTDAVLMTPAEVWFLRAEAALRGWSSESVKDCYEKGVKASFAQWGAAGAEAYLESDRKPSDYVDAFKAANNVKAVNTLTPKWDDAAGNEDKLGRIITQKWLAMFPEGGEAWAEQRRTGYPRLFPVLVNQSEGTVDTNLGPRRLNFFVGIKTTNPEQYTQLVNALGGIDNCGTRLWWDTGRNF,glycan array binding signal (z-score),Fuc(a1-2)Gal,-0.69
same,glycan array binding signal (z-score),[1],3.42
same,glycan array binding signal (z-score),[2],1.03
same,glycan array binding signal (z-score),[3],-0.553
same,glycan array binding signal (z-score),[4],-0.382
same,glycan array binding signal (z-score),[5],0.002
same,glycan array binding signal (z-score),[6],0.988
same,glycan array binding signal (z-score),Fuc(a1-2)Gal6S(b1-4)Glc,-0.644
same,glycan array binding signal (z-score),[7],-0.639
same,glycan array binding signal (z-score),[8],10.5
same,glycan array binding signal (z-score),[9],0.296
same,glycan array binding signal (z-score),Gal(a1-4)Gal(b1-4)GlcNAc,0.333
same,glycan array binding signal (z-score),Gal(a1-6)Glc,-0.29
same,glycan array binding signal (z-score),[10],0.143
same,glycan array binding signal (z-score),[11],0.812
same,glycan array binding signal (z-score),[12],-0.465
same,glycan array binding signal (z-score),[13],-0.627
same,glycan array binding signal (z-score),Gal(b1-4)Gal,-0.624
same,glycan array binding signal (z-score),[14],3.32
same,glycan array binding signal (z-score),[15],-0.306
same,glycan array binding signal (z-score),[16],4.56
same,glycan array binding signal (z-score),[17],0.867
same,glycan array binding signal (z-score),[18],4.07
same,glycan array binding signal (z-score),[19],0.531
same,glycan array binding signal (z-score),[20],-0.155
same,glycan array binding signal (z-score),Gal3S4S(b1-4)GlcNAc,-0.693
same,glycan array binding signal (z-score),Gal4S(b1-4)GlcNAc,-0.708
same,glycan array binding signal (z-score),[21],-0.246
same,glycan array binding signal (z-score),[22],3.75
same,glycan array binding signal (z-score),GalNAc4S6S(b1-4)GlcNAc,-0.65
